From PubChem BioAssay (Tox21)
Where “and” joins values, the source holds several entries; their conditions need not be identical. Equal entries are not always repeated. Results filed as inconclusive are left out. A structure can be active in one record and inactive in another. Calls of active or inactive are those of the source. The call rests on the fitted dose curve; in most records, active means well fitted inhibition curve with a large enough effect in the signal ratio in the repeat runs; inconclusive means weak or mixed curves, or effect the other way; inactive means flat fitted curve, though single readings scatter; the % refers to the signal ratio.

assay: qHTS assay for small molecule disruptors of the mitochondrial membrane potential (AID 720635); conditions: HepG2 mitochondrial membrane potential, Mito-MPS dye ratio; series mostly up to 83.2 µM; ratio activity, negative = MMP loss: at the top concentration
From the text: U.S. Tox21 Program National Center for Advancing Translational Sciences [NCATS] NIH Chemical Genomics Center [NCGC] U.S. Environmental Protection Agency [EPA] National Institutes of Environmental Health Sciences [NIEHS] National Toxicology Program [NTP] U.S. Food and Drug Administration [FDA] Tox21 Assay Overview: Mitochondrial membrane potential (MMP), one of the parameters for mitochondrial function, is generated by mitochondrial electron transport chain that creates an electrochemical gradient by a series of redox reactions. This gradient drives the synthesis of ATP, a crucial molecule for various cellular processes. Measuring MMP in living cells is commonly used to assess the effect of chemicals on mitochondrial function. […] The dye accumulates in the mitochondria of healthy cells as aggregates, with red fluorescence. The mitochondrial potential collapses and the dye can no longer accumulate in the mitochondria and remains in the cytoplasm in monomers, with green fluorescence.
Tox21 Assay Protocol Summary: 2,000 HepG2 cells in 5 uL/well were dispensed into black, clear-bottom 1536-well plates using a Multidrop Combi (Thermo Scientific) dispenser. The assay plates were incubated overnight at 37C to allow cells to attach to the wells, followed by the transfer of 23 nL compound or DMSO vehicle by a pin tool (Kalypsys). The plates were incubated for 1 hr at 37C and 5% CO2, followed by the addition of 5 uL of 2X Mito-MPS dye (BD Biosciences) into each well using Flying Reagent Dispenser (Aurora Discovery) and then following 30 min incubation at 37C. Fluorescence intensity (490nm excitation and 535nm emission for monomers; and 540nm excitation and 590nm emissions for aggregates) was measured using an Envision plate reader.
On the % scale 0 is the no-effect control and ±100 the full control effect; potency means the concentration at half of the fitted maximal effect.

| SMILES | Potency | ratio activity, negative = MMP loss |
| --- | --- | --- |
| Nc1ccc(Cl)cc1Cl | inactive | – |
| CC(=O)c1ccccn1 | inactive | – |
| COC(=O)C1=C(C)NC(C)=C(C(=O)OCCN(C)Cc2ccccc2)C1c1cccc([N+](=O)[O-])c1 (stereo not given) | 18.8 µM (active) | – |
| c1ccc2c(c1)c1cccc3ccc4cccc2c4c31 | 30.6 µM (active) | – |
| O=C(c1ccccc1)c1ccccc1O | inactive and 61.1 µM (active) | – |
| CCCCCCCCCC(=O)OC | inactive | – |
| CCCCC(CC)COC(=O)c1ccc(N(C)C)cc1 (stereo not given) | 8.68 µM (active) and 21.7 µM (active) | – |
| Oc1ccc(O)cc1 | inactive | – |
| Nc1ncn([C@@H]2O[C@H](CO)[C@@H](O)[C@H]2O)c(=O)n1 | inactive | – |
| c1cc(N(CC2CO2)CC2CO2)ccc1OCC1CO1 (stereo not given) | inactive | – |
| CC(=O)Oc1ccccc1C(=O)Nc1ncc([N+](=O)[O-])s1 | 1.5 µM (active) and 351 nM (active) | – |
| O=c1oc(=O)c2cc3c(=O)oc(=O)c3cc12 | inactive | – |
| Cc1ccc(C(=O)c2cc(O)c(O)c([N+](=O)[O-])c2)cc1 | 26.6 µM (active) and 4.86 µM (active) | – |
| CCCCNS(=O)(=O)c1ccccc1 | 48.6 µM (active) | – |
| CC(C(=O)O)c1cccc(C(=O)c2ccccc2)c1 (stereo not given) | inactive | – |
| CCCCCCCCCCCO | inactive and 21.7 µM (active) | – |
| CN(C)C(=N)N=C(N)N | – | 13.8% (inactive) |
| Cn1cnc([N+](=O)[O-])c1Sc1ncnc2nc[nH]c12 | 23.7 µM (active) | – |
| O=CCCCC=O | inactive | – |
| O=C=Nc1ccc(Cc2ccc(N=C=O)cc2)cc1 | – | -14.6% (inactive) |

| SMILES | Potency | ratio activity, negative = MMP loss |
| --- | --- | --- |
| c1ccc2cc(Nc3ccc(Nc4ccc5ccccc5c4)cc3)ccc2c1 | inactive | – |
| COC(=O)Nc1nc2ccc(S(=O)c3ccccc3)cc2[nH]1 (stereo not given) | inactive | – |
| O=C(Nc1ccc([N+](=O)[O-])cc1Cl)c1cc(Cl)ccc1O | 26.6 nM (active) and 9.7 nM (active) | – |
| S=C(NC1CCCCC1)NC1CCCCC1 | 53.4 µM (active) and 54.5 µM (active) | – |
| c1ccc2sc(SSN3CCOCC3)nc2c1 | 34.3 µM (active) and 27.3 µM (active) | – |
| CCCCC/C=C/C=C/C=O | 60.6 µM (active) and 54.5 µM (active) | – |
| OCCO | inactive | – |
| C[C@]12CC[C@H]3[C@@H](CCC4=CC(=O)CC[C@@]43C)[C@@H]1CC[C@@H]2C(=O)CO | – | -7.22% [at 39.1 µM] (inactive) |
| CC(C)OC=O | inactive | – |
| Nc1ccc(Nc2ccccc2)cc1 | 1.35 µM (active) and inactive | – |
| COC(=O)CCC(=O)OC | – | 14.7% (inactive) |
| Cc1c(OCC(F)(F)F)ccnc1CS(=O)c1nc2ccccc2[nH]1 (stereo not given) | 54.5 µM (active) | – |
| O=P(O)(O)O | inactive | – |
| Cc1ncc[nH]1 | inactive | – |
| Cc1cccc(C(=O)O)c1 | inactive | – |
| COc1ccc(OC)c(C(O)CNC(=O)CN)c1 (stereo not given) | – | 12.1% (inactive) |
| CC(C)OB(OC(C)C)OC(C)C | – | 15.1% [at 95.3 µM] (inactive) |
| Cc1c(C(N)=O)cc([N+](=O)[O-])cc1[N+](=O)[O-] | – | -10.9% (inactive) |
| CCCC(=O)O | inactive | – |
| O=C(COc1ccc(Cl)cc1)N1CCN(Cc2ccc3c(c2)OCO3)CC1 | – | -5.97% (inactive) |
